Experimental data taken from PubChem BioAssay (NCI).
The panel holds about 83,000 compounds, 20% with a hit somewhere; the sample as a whole holds those more often.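 Step 1: grow cells in 96-well plates. Step 2: add test compound at a single concentration. Step 3: incubate 48 h. Step 4: record percent growth.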 Calls of active or inactive are those of the source. How the source made its calls: active means growth percent below 10; inactive means the rest.

These compounds were tested on CAKI-1 renal (assay: NCI-60 one-dose screen, 48 h (100 = growth as untreated, 0 = no growth, -100 = all killed)). Settings: 10 µM unless noted.

Compound	growth
O=C(Nn1c(NCC(=O)N2c3ccccc3Sc3ccccc32)nnc1-c1ccc(O)cc1)c1ccccc1	101% (inactive)
N#C/C(=C\c1cccc2cnccc12)n1nnc2cccc(F)c21	41.5% (inactive)
O=C(S)CNC(=O)c1ccccc1	90.7% (inactive)
CN(C)c1ccc2nc3ccc(=[N+](C)C)c([N+](=O)[O-])c-3sc2c1	43.1% (inactive)
Cc1nc2ccccc2c(/C=C/c2ccccc2)c1C(=O)/C=C/c1ccc(C(F)(F)F)cc1	-76.6% (active)
CCOC(=O)c1nc(Nc2ccc(C(C)=O)cc2)sc1C	94.7% (inactive)
Oc1ccc(Cl)cc1Cc1cc(Cl)cc(Cl)c1O	49.6% (inactive)
COc1nc2ccc(C)cc2cc1-c1nc2c(cnn2-c2ccc(Br)cc2)c(=O)[nH]1	48.1% (inactive)
CC(=O)OC[C@H]1OC(Sc2sc(C(=O)c3ccc(Cl)cc3)c(N)c2-c2nc3ccccc3s2)[C@H](OC(C)=O)[C@@H](OC(C)=O)[C@@H]1OC(C)=O (stereo partly specified)	77.1% (inactive)
O=C1NC(=O)C(Cn2cnc3ccccc32)N1 (stereo unspecified)	101% (inactive)
COc1cc(/C=C/C(=O)/C=C/c2cc(OC)c3c(c2OC)OCO3)c(OC)c2c1OCO2	29.7% (inactive)
COc1c(B(O)O)cc(C)cc1-c1nc2ccc3[nH]ncc3c2c2c1CCCC2	-31.8% (active)
CCCCCCN(CCCCCC)c1ccc(/C=C2/SC(=O)NC2=O)c(C)c1	84.1% (inactive)
COC(=O)c1ccc2[nH]c(O)c(C(=Nc3ccc(N(C)C(=O)CN4CCN(C)CC4)cc3)c3ccccc3)c2c1	4.65% (active)
CCOC(=O)CC1C(COC(=O)NC)OC(n2cnc3c(NC(=O)Nc4ccccc4)ncnc32)C1O[Si](C)(C)C(C)(C)C (stereo unspecified)	60.8% (inactive)
CN1C(=O)N(C)C2Nn3c(s/c(=C\c4ccccc4)c3=O)=NC21 (stereo unspecified)	82.7% (inactive)
COc1cc(C(=O)c2cc(C)c3[nH]c4ccc(C)cc4c3c2C)cc(OC)c1OC	24.2% (inactive)
CC(=O)N1CCN(c2ccc(OCC3CO[C@](Cn4ccnc4)(c4ccc(Cl)cc4Cl)O3)cc2)CC1 (stereo partly specified)	79.6% (inactive)

Compound	growth
CN1CCN(Cc2ccc(NC(=O)c3cncc(C#Cc4cnccc4C#N)c3)cc2C(F)(F)F)CC1	54.8% (inactive)
CCOC(=O)/C(C#N)=C\Nc1ccc2ncnc(Nc3ccc(Cl)cc3Cl)c2c1	39% (inactive)
Cn1cc(C(=O)c2nc(-c3cn(C)c4ccc(F)cc34)no2)c2cc(F)ccc21	88.9% (inactive)
c1cc(-c2nnc(SSc3ncnc4nc[nH]c34)o2)ccn1	-6.89% (active)
CN(C)CC#Cc1ccc2ncc(C#N)c(Nc3ccc(F)c(Cl)c3)c2c1	17.1% (inactive)
C#Cc1cccc(NC(=O)Nc2ccccc2NC(=O)CCl)c1	-85.2% [8.25 µM] (active)
COc1ccc2c(c1OC)C(=O)O[C@H]2[C@H]1c2c(cc3c(c2OC)OCO3)CCN1C	80.3% (inactive)
C[C@]12CC[C@@H]3c4cc(OC(F)F)c(OS(N)(=O)=O)cc4CC[C@H]3[C@@H]1CC[C@@H]2O	41.4% (inactive)
CC(=O)Oc1ccccc1C(=O)N=C1[Se]CCCN1C(=O)c1ccccc1OC(C)=O	52.5% (inactive)
N#Cc1c(-c2ccc(Cl)cc2)nc2c(c(-c3ccccc3)nn2-c2ccccc2)c1-c1ccc(O)cc1	40.2% (inactive)
CC(=O)c1ccc(Nc2nc(C(C)=O)c(C)s2)cc1	88.2% (inactive)
O=C(CCCCCCSc1nc(-c2ccccc2)cc(-c2ccccc2)n1)NO	13.7% (inactive)
Cc1cc(Cl)ccc1NS(=O)(=O)c1ccc(-c2cnc(C3CC3)o2)cc1	43.4% (inactive)
Brc1ccc2[nH]cc(-c3nc(-c4c[nH]c5ccncc45)cs3)c2c1	-92.6% (active)
COc1cc(C(=O)/C=C/c2c(Cl)nc3sccn23)cc(OC)c1OC	84.9% (inactive)
N/C(=N\c1nc2ccccc2s1)NC(=O)Nc1cccc2ccccc12	29.5% (inactive)
NC1CCN(c2nc(Nc3cccc(C(F)(F)F)c3)c3c(=O)[nH]ccc3n2)CC1	-13.8% (active)
COc1ccc(/C=N/Nc2cc(=O)[nH]c3ccc(Cl)cc23)cc1	86.2% (inactive)
